Data published in the supplement of paper PMC5662767.
Counter-ions that a name gives are not always drawn.

Test system: Drosophila S2 cl14 SmoIP sensor cells
Assay: normalized SmoIP GFP fluorescence (untreated unstimulated = 0%, untreated Hh-stimulated = 100%); higher = more Smo activation sensor fluorescence
Details: compound concentration: 2 uM, 24 h
[1] = stimulation: Hh conditioned medium (+Hh)
[2] = stimulation: mock conditioned medium (-Hh)
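Further: flow cytometry read-out as median GFP intensity of gated cells, compounds added 30 min before Hh-conditioned or mock medium, mock-treated cells serving as unstimulated baseline.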

Cc1cc(Nc2ncc(Cl)c(Nc3ccccc3S(=O)(=O)C(C)C)n2)c(OC(C)C)cc1C1CCNCC1
normalized SmoIP GFP fluorescence [1]: 113%
normalized SmoIP GFP fluorescence [2]: 3.77%

CN(Cc1cnc2nc(N)nc(N)c2n1)c1ccc(C(=O)N[C@@H](CCC(=O)O)C(=O)O)cc1 [Abitrexate]
normalized SmoIP GFP fluorescence [1]: 200%
normalized SmoIP GFP fluorescence [2]: 13.3%

COCCOc1ccc2c(c1)ncn2-c1ccc2cccc(N3CCC(N)CC3)c2n1
normalized SmoIP GFP fluorescence [1]: 264%
normalized SmoIP GFP fluorescence [2]: 80%

NS(=O)(=O)c1ccc(NC(=O)Nc2ccc(F)cc2)cc1
normalized SmoIP GFP fluorescence [1]: 101%
normalized SmoIP GFP fluorescence [2]: -3.05%

Cc1cccc(C)c1OCC(=O)N[C@@H](Cc1ccccc1)[C@@H](O)C[C@H](Cc1ccccc1)NC(=O)[C@H](C(C)C)N1CCCNC1=O [Lopinavir]
normalized SmoIP GFP fluorescence [1]: 117%
normalized SmoIP GFP fluorescence [2]: 6.52%

Cc1ccc(NCCCc2ccccc2)c(N)c1
normalized SmoIP GFP fluorescence [1]: 224%
normalized SmoIP GFP fluorescence [2]: 40.1%

Cc1cc(C)nc(NS(=O)(=O)c2ccc(NC(=S)NC(=O)COc3ccc(Br)cc3Cl)cc2)n1
normalized SmoIP GFP fluorescence [1]: 105%
normalized SmoIP GFP fluorescence [2]: -4.81%

CCc1c2c(nc3ccc(O)cc13)-c1cc3c(c(=O)n1C2)COC(=O)[C@]3(O)CC
normalized SmoIP GFP fluorescence [1]: 95.2%
normalized SmoIP GFP fluorescence [2]: 5.3%

C[C@]12CCC(=O)C=C1[C@@H]1C[C@@H]1[C@H]1[C@@H]3[C@@H]4C[C@@H]4[C@@]4(CCC(=O)O4)[C@@]3(C)CC[C@@H]12 [Drospirenone]
normalized SmoIP GFP fluorescence [1]: 110%
normalized SmoIP GFP fluorescence [2]: 1.03%

COC1CCN(C(=O)c2cc(Cc3n[nH]c(=O)c4ccccc34)ccc2F)CC1
normalized SmoIP GFP fluorescence [1]: 103%
normalized SmoIP GFP fluorescence [2]: -3.5%

CC(C)NC[C@@H](C(=O)N1CCN(c2ncnc3c2[C@H](C)C[C@H]3O)CC1)c1ccc(Cl)cc1
normalized SmoIP GFP fluorescence [1]: 103%
normalized SmoIP GFP fluorescence [2]: -1.12%

Cc1cc(C(C)(C)C)c(O)c(C)c1CC1=NCCN1 [Oxymetazoline-hydrochloride]
normalized SmoIP GFP fluorescence [1]: 95.8%
normalized SmoIP GFP fluorescence [2]: -3.5%
